{"source": "paper PMC5540273", "about": "(PLoS ONE, 2017);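 also: KINOMEscan kinase panel screen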", "data": [{"system": "GAK", "conditions": "concentration: 1 μM, replicates: in singlicate; n = 1", "units": {"%Inh": "%"}, "values": [{"compound": "Fc1ccc(-c2ncn(CCCN3CCOCC3)c2-c2cccnc2)cc1", "note": "[SB-211743]", "%Inh": 2}, {"compound": "COc1cc2ncn(-c3cc(OCc4sccc4Cl)c(C(N)=O)s3)c2cc1OC", "note": "[GSK448459]", "%Inh": 86}, {"compound": "Cl.Nc1ncnc2occ(-c3ccc(NC(=O)Nc4cc(C(F)(F)F)ccc4F)cc3)c12", "note": "[SB-707548]", "%Inh": 0}, {"compound": "NS(=O)(=O)CCc1cccc(Nc2nccc(-c3c(-c4cccc(NC(=O)c5c(F)cccc5F)c4)nn4ccccc34)n2)c1", "note": "[GSK336735]", "%Inh": 28}, {"compound": "O=C(NCCNc1ccnc(Nc2ccc(F)cc2)n1)c1cc2ccccc2s1", "note": "[GSK1379874]", "%Inh": 0}, {"compound": "CCc1ccnc(/C=C/c2n[nH]c3cc(Sc4ccccc4C(=O)NC)ccc23)c1", "%Inh": 0}, {"compound": "CC(C)Oc1ccc2c(-c3ccnc(Nc4ccc(N5CCN(C)CC5)cc4)n3)cnn2n1", "note": "[GW696155]", "%Inh": 96.3}, {"compound": "Cc1nnc(-c2ccc3ncc(-c4ccc(S(C)=O)cc4)n3c2)o1", "note": "(centres unmarked)", "%Inh": 9}, {"compound": "O=C(NCCNc1ccnc(Nc2ccc(F)cc2)n1)Nc1ccccc1F", "note": "[GSK1379880]", "%Inh": 0}, {"compound": "NS(=O)(=O)c1cccc(-c2ccc3ncc(N4CCOCC4)nc3c2)c1", "note": "[GSK1535721]", "%Inh": 15}, {"compound": "CN(C(=O)c1ccc(-c2cc(-c3c[nH]nc3-c3ccccn3)ccn2)cc1)C1CCOCC1", "note": "[GW810083]", "%Inh": 9}, {"compound": "O=C(Nc1cccc(-c2nn3ncccc3c2-c2ccnc(Nc3cccc(C(F)(F)F)c3)n2)c1)c1c(F)cccc1F", "note": "[GSK299495]", "%Inh": 1}, {"compound": "Cc1c(Cn2c(C)nn3c(=O)cc(N4CCOC(C)C4)nc23)cccc1C(F)(F)F", "note": "(centres unmarked) [GSK2344444]", "%Inh": 0}, {"compound": "NCC(NC(=O)c1cc(-c2cn[nH]c2)c(-c2ccnc3[nH]ccc23)s1)c1ccccc1.O=C(O)C(F)(F)F.O=C(O)C(F)(F)F", "note": "(centres unmarked) [GSK1325775]", "%Inh": 91.9}, {"compound": "O=C(NCCCN1CCOCC1)c1cccc(Nc2nccc(Nc3ccc(Oc4ccccc4)cc3)n2)c1", "note": "[GW663929]", "%Inh": 33}, {"compound": "O=C1NC(=O)C(N2CCc3ccccc32)=C1c1cccc(Cl)c1", "note": "[SB-408010]", "%Inh": 10}, {"compound": "Fc1ccc(-c2ncn(CCCN3CCOCC3)c2-c2ccccn2)cc1", "note": "[SB-211742]", "%Inh": 6}, {"compound": "N#Cc1ccc(-c2cc(-c3c[nH]nc3-c3ccccn3)ccn2)cc1", "note": "[GW693028]", "%Inh": 69}, {"compound": "[2H]C([2H])(c1cccc(C(F)(F)F)c1C)n1ccn2c(=O)nc(N3CCOCC3)cc12", "note": "[GSK2336394]", "%Inh": 0}, {"compound": "COc1ccc(COc2cc(-n3cnc4ccccc43)sc2C(N)=O)cc1", "note": "[GSK1024304]", "%Inh": 17}, {"compound": "O=c1cc(N2CCOCC2)nc2n(Cc3cccc(C(F)(F)F)c3)ccn12", "note": "[GSK2297543]", "%Inh": 0}, {"compound": "COC(=O)Nc1nc2cc(Oc3ccc(NC(=O)Nc4cc(F)ccc4F)cc3)ccc2[nH]1.Cl", "note": "[GW701424]", "%Inh": 0}, {"compound": "CN1c2ccc(CNc3ccc(F)cc3)cc2-c2c(cnn2C)S1(=O)=O", "%Inh": 0}, {"compound": "Cc1ccc(NC(=O)c2ccnc(N3CCN(C)CC3)c2)cc1-c1ccc(C(=O)NCC2CC2)cc1", "note": "[GW775604]", "%Inh": 0}, {"compound": "COc1ccc(Nc2nccc(N3CCC(NC(=O)Nc4cccc(C(C)=O)c4)C3)n2)cc1", "note": "(centres unmarked) [GSK1379731]", "%Inh": 0}, {"compound": "Cn1cc(-c2ccc3c(c2)CCN3C(=O)Cc2ccccc2Cl)c2c(N)ncnc21", "note": "[GSK2608885]", "%Inh": 33}, {"compound": "COc1ccc(Nc2nccc(N3CCC(NC(=O)Nc4cc(C)ccc4C)C3)n2)cc1", "note": "(centres unmarked) [GSK1379741]", "%Inh": 9}, {"compound": "COc1cc2c(cc1OCCN1CCN(C)CC1)ncc1c3ccc(C#N)cc3[nH]c21", "%Inh": 99.6}, {"compound": "CSc1ccc(-c2cc3ncnc(SCC(=O)O)c3s2)cc1", "%Inh": 0}, {"compound": "Cc1cccc(Cn2ccn3c(=O)cc(N4CCOCC4)nc23)c1", "note": "[GSK2297542]", "%Inh": 20}, {"compound": "Nc1nc(-c2ccc3c(N)n[nH]c3c2)cc(N2CCCC2)n1", "note": "[GSK2227430]", "%Inh": 0}, {"compound": "Cc1cccc(-c2nc(Nc3ccc4ncsc4c3)c3ccccc3n2)n1", "note": "[GW867588]", "%Inh": 0}, {"compound": "CCn1cnc2c(N)ncnc21", "note": "[GW345098]", "%Inh": 0}, {"compound": "O=C(NOCC1CC1)c1ccc(F)c(F)c1Nc1ccc(I)cc1Cl", "%Inh": 0}]}, {"system": "T1, GCN2(Kin.Dom.2,S808G)", "T1 construct": "gene EIF2AK4", "conditions": "concentration: 1 μM, replicates: in singlicate; n = 1", "units": {"%Inh": "%"}, "values": [{"compound": "Fc1ccc(-c2ncn(CCCN3CCOCC3)c2-c2cccnc2)cc1", "note": "[SB-211743]", "%Inh": 8}, {"compound": "COc1cc2ncn(-c3cc(OCc4sccc4Cl)c(C(N)=O)s3)c2cc1OC", "note": "[GSK448459]", "%Inh": 7}, {"compound": "Cl.Nc1ncnc2occ(-c3ccc(NC(=O)Nc4cc(C(F)(F)F)ccc4F)cc3)c12", "note": "[SB-707548]", "%Inh": 8}, {"compound": "NS(=O)(=O)CCc1cccc(Nc2nccc(-c3c(-c4cccc(NC(=O)c5c(F)cccc5F)c4)nn4ccccc34)n2)c1", "note": "[GSK336735]", "%Inh": 87}, {"compound": "O=C(NCCNc1ccnc(Nc2ccc(F)cc2)n1)c1cc2ccccc2s1", "note": "[GSK1379874]", "%Inh": 0}, {"compound": "CCc1ccnc(/C=C/c2n[nH]c3cc(Sc4ccccc4C(=O)NC)ccc23)c1", "%Inh": 18}, {"compound": "CC(C)Oc1ccc2c(-c3ccnc(Nc4ccc(N5CCN(C)CC5)cc4)n3)cnn2n1", "note": "[GW696155]", "%Inh": 100}, {"compound": "Cc1nnc(-c2ccc3ncc(-c4ccc(S(C)=O)cc4)n3c2)o1", "note": "(centres unmarked)", "%Inh": 0}, {"compound": "O=C(NCCNc1ccnc(Nc2ccc(F)cc2)n1)Nc1ccccc1F", "note": "[GSK1379880]", "%Inh": 3}, {"compound": "NS(=O)(=O)c1cccc(-c2ccc3ncc(N4CCOCC4)nc3c2)c1", "note": "[GSK1535721]", "%Inh": 0}, {"compound": "CN(C(=O)c1ccc(-c2cc(-c3c[nH]nc3-c3ccccn3)ccn2)cc1)C1CCOCC1", "note": "[GW810083]", "%Inh": 2}, {"compound": "O=C(Nc1cccc(-c2nn3ncccc3c2-c2ccnc(Nc3cccc(C(F)(F)F)c3)n2)c1)c1c(F)cccc1F", "note": "[GSK299495]", "%Inh": 8}, {"compound": "Cc1c(Cn2c(C)nn3c(=O)cc(N4CCOC(C)C4)nc23)cccc1C(F)(F)F", "note": "(centres unmarked) [GSK2344444]", "%Inh": 0}, {"compound": "NCC(NC(=O)c1cc(-c2cn[nH]c2)c(-c2ccnc3[nH]ccc23)s1)c1ccccc1.O=C(O)C(F)(F)F.O=C(O)C(F)(F)F", "note": "(centres unmarked) [GSK1325775]", "%Inh": 99.1}, {"compound": "O=C(NCCCN1CCOCC1)c1cccc(Nc2nccc(Nc3ccc(Oc4ccccc4)cc3)n2)c1", "note": "[GW663929]", "%Inh": 36}, {"compound": "O=C1NC(=O)C(N2CCc3ccccc32)=C1c1cccc(Cl)c1", "note": "[SB-408010]", "%Inh": 17}, {"compound": "Fc1ccc(-c2ncn(CCCN3CCOCC3)c2-c2ccccn2)cc1", "note": "[SB-211742]", "%Inh": 0}, {"compound": "N#Cc1ccc(-c2cc(-c3c[nH]nc3-c3ccccn3)ccn2)cc1", "note": "[GW693028]", "%Inh": 0}, {"compound": "[2H]C([2H])(c1cccc(C(F)(F)F)c1C)n1ccn2c(=O)nc(N3CCOCC3)cc12", "note": "[GSK2336394]", "%Inh": 0}, {"compound": "COc1ccc(COc2cc(-n3cnc4ccccc43)sc2C(N)=O)cc1", "note": "[GSK1024304]", "%Inh": 0}, {"compound": "O=c1cc(N2CCOCC2)nc2n(Cc3cccc(C(F)(F)F)c3)ccn12", "note": "[GSK2297543]", "%Inh": 0}, {"compound": "COC(=O)Nc1nc2cc(Oc3ccc(NC(=O)Nc4cc(F)ccc4F)cc3)ccc2[nH]1.Cl", "note": "[GW701424]", "%Inh": 0}, {"compound": "CN1c2ccc(CNc3ccc(F)cc3)cc2-c2c(cnn2C)S1(=O)=O", "%Inh": 15}, {"compound": "Cc1ccc(NC(=O)c2ccnc(N3CCN(C)CC3)c2)cc1-c1ccc(C(=O)NCC2CC2)cc1", "note": "[GW775604]", "%Inh": 0}, {"compound": "COc1ccc(Nc2nccc(N3CCC(NC(=O)Nc4cccc(C(C)=O)c4)C3)n2)cc1", "note": "(centres unmarked) [GSK1379731]", "%Inh": 0}, {"compound": "Cn1cc(-c2ccc3c(c2)CCN3C(=O)Cc2ccccc2Cl)c2c(N)ncnc21", "note": "[GSK2608885]", "%Inh": 81}, {"compound": "COc1ccc(Nc2nccc(N3CCC(NC(=O)Nc4cc(C)ccc4C)C3)n2)cc1", "note": "(centres unmarked) [GSK1379741]", "%Inh": 0}, {"compound": "COc1cc2c(cc1OCCN1CCN(C)CC1)ncc1c3ccc(C#N)cc3[nH]c21", "%Inh": 90.8}, {"compound": "CSc1ccc(-c2cc3ncnc(SCC(=O)O)c3s2)cc1", "%Inh": 0}, {"compound": "Cc1cccc(Cn2ccn3c(=O)cc(N4CCOCC4)nc23)c1", "note": "[GSK2297542]", "%Inh": 6}, {"compound": "Nc1nc(-c2ccc3c(N)n[nH]c3c2)cc(N2CCCC2)n1", "note": "[GSK2227430]", "%Inh": 0}, {"compound": "Cc1cccc(-c2nc(Nc3ccc4ncsc4c3)c3ccccc3n2)n1", "note": "[GW867588]", "%Inh": 4}, {"compound": "CCn1cnc2c(N)ncnc21", "note": "[GW345098]", "%Inh": 6}, {"compound": "O=C(NOCC1CC1)c1ccc(F)c(F)c1Nc1ccc(I)cc1Cl", "%Inh": 0}]}]}
